Compounds with a hit are over-represented: about 1.6% of the library has one in this group of screens.
KCNQ2 pot: enhances the rat KCNQ2 potassium channel; B-score at 10 µM; CHO-K1 KCNQ2, FluxOR thallium flux fluorescence; hits give high values; O88943; 310,000 compounds, 0.54% hits;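 active means fluorescence ratio B-score at least 3 SD of library B-scores, with initial fluorescence B-score within 3 of them, cut at about 5.3 in these data; same plate scores as AID 2156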;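 further: B-score of peak minus minimum over baseline fluorescence ratio after K+ and Tl+ stimulus; positive B-score means potentiation of KCNQ2 with more thallium influx and brighter signal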
Target sequence (O88943 whole entry, looked up): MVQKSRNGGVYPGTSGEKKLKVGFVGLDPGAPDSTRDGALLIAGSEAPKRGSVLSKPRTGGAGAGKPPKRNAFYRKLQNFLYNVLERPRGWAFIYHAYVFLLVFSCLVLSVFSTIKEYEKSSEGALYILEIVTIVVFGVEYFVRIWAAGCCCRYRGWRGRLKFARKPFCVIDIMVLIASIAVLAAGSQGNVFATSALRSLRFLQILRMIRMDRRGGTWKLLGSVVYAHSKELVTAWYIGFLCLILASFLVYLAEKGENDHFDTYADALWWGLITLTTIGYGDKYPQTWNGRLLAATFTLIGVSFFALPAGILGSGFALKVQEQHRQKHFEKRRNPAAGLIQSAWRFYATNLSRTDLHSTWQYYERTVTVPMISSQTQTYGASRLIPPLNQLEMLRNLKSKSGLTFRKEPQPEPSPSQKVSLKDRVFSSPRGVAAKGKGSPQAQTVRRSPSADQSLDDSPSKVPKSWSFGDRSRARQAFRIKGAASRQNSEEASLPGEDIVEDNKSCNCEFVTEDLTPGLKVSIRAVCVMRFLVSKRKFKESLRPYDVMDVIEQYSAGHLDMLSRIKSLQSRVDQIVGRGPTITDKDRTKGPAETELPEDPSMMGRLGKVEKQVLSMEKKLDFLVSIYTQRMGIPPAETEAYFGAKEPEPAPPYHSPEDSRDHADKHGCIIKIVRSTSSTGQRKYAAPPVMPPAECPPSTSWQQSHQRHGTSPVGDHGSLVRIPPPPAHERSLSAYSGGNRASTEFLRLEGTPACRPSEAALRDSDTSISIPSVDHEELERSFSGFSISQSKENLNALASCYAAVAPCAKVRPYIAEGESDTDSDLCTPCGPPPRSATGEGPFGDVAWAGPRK
KCNQ2 block: inhibitors of rat KCNQ2 potassium channel; AID 2156; 310,000 compounds, 1.1% hits; O88943; CHO-K1 KCNQ2, FluxOR thallium flux, 20 min; hits give low values; B-score at 10 µM;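 active means fluorescence ratio B-score at most minus 3 library SDs, with starting brightness B-score within 2 library SDs, cut at about -5.5 in these data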
Kir21 confirm: confirmation of mouse Kir2.1 potassium channel inhibitors; shares compounds with KCNQ2 pot; Kir2.1-expressing cells, FluxOR thallium flux fluorescence; hits give low values; Tl flux remaining, % of negative control (hits give low values), % at 10 µM; 2,300 compounds, 41% hits;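 active means Primary-screen hit whose thallium flux fell at least 3 control SD below untreated wells in both duplicates, with normal baseline fluorescence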
HEK293 Tl flux: parental HEK293 activity in Kir2.1 inhibitor counter-screen. AID 2105. parental HEK293 cells, FluxOR thallium flux fluorescence; 0% = unstimulated blank wells. 2,300 compounds, 19% hits. shares compounds with KCNQ2 pot. FluxOR signal as % of negative control (100 = no effect), % at 10 µM;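 active means dye signal at least 3 control SD above or below untreated wells in both duplicates, raw fluorescence within 3, either direction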;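 further: percent is based on the flux ratio of peak minus minimum fluorescence over baseline F0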
CHO-K1 Tl ctr: alters thallium flux in parental CHO-K1 cells, KCNQ2 counter-screen. activity increase over 3SD of controls, % at 10 µM. 1,200 compounds, 43% hits. shares compounds with KCNQ2 pot. FluxOR thallium flux fluorescence; zero = vehicle mean+3SD, 100% = vehicle-minus-blank window. AID 2282;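 active means signal rise of at least 3 SD above the untreated control mean, in both duplicate wells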;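 further: counter screen of KCNQ2 potentiator hits so any rise reflects channel-independent effects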
KCNQ1 pot spec: tests whether KCNQ2 potentiators also act on human KCNQ1; activation over 3SD threshold, % at 10 µM; 1,200 compounds, 28% hits; shares compounds with KCNQ2 pot; CHO KCNQ1 stable, FluxOR thallium flux fluorescence; beyond 3SD, as % of vehicle-control signal;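 active means fluorescence ratio rise of at least 3 SD of vehicle wells above their mean, in both replicate wells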
KCNQ2 pot confirm: rat KCNQ2 channel potentiator confirmation; shares compounds with KCNQ2 pot; CHO-KCNQ2 cells, FluxOR thallium flux fluorescence; potentiation, less the hit threshold, % at 10 µM; 1,200 compounds, 68% hits;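 active means fluorescence ratio rising 3 SD or more over the vehicle control mean in both replicates, plus primary screen hit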;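 further: peak minus minimum thallium fluorescence divided by baseline after K/Tl stimulus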
Kir2-1 sel: selectivity of KCNQ2 potentiators: effect on mouse Kir2.1; HEK293 Kir2.1, FluxOR thallium flux fluorescence; activity over 3SD threshold, % at 10 µM; 1,200 compounds, 2% hits; AID 2345; shares compounds with KCNQ2 pot;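 active means fluorescence ratio rise of at least 3 SD above the vehicle-control mean, seen in both replicates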
KCNQ2 W236L MoA: rat KCNQ2 W236L mutant potentiation by KCNQ2 potentiators. shares compounds with KCNQ2 pot. CHO KCNQ2-W236L, automated patch clamp current. current increase over 3SD of negative controls (%), hits give high values, % at 25 µM. 940 compounds, 10% hits;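 active means current increase at least 3 SD of the untreated controls above them in both duplicate recordings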
Of the large screens only hits and unclear results are named; the others gave an inactive call (follow-up assays come after a bar, where shown).

CCC(=O)N1CCc2cc(Br)cc(S(=O)(=O)CCC(=O)NCCOC)c21	none (no result: KCNQ2 pot)
CCOc1c(C)cnc2c1c(=O)n(Cc1cccc(Cl)c1)c(=O)n2C	none (no result: KCNQ2 pot)
COCn1c(-c2ccc(OC)c(OC)c2)nc2ccccc21	none (no result: KCNQ2 pot)
CNCCCCOc1ccccc1Cc1ccccc1	none (no result: KCNQ2 pot) | Kir21 confirm 28% | HEK293 Tl flux inactive
CCOc1ccc(S(=O)(=O)Nc2cccnc2)cc1	none (no result: KCNQ2 pot)
CCc1c(C)sc(NC(=S)N2CCN(CC)CC2)c1C(=O)OC	none (no result: KCNQ2 pot)
Cc1ccc(NC(=O)C2CCCC2)c(Br)c1	none
CCOC(=O)c1n[nH]n2c1nc(=S)c1ccccc12	KCNQ2 pot 8.2 | Kir21 confirm inactive | HEK293 Tl flux 391% | CHO-K1 Tl ctr inactive | KCNQ1 pot spec inactive | KCNQ2 pot confirm 43 | Kir2-1 sel 1.3 | KCNQ2 W236L MoA inactive
Cc1ccc(NC(=O)c2sc3ncn(CC(=O)N4CCOCC4)c(=O)c3c2C)c(Br)c1	none (no result: KCNQ2 pot)
Cc1sc2nc(CN3CCOCC3)[nH]c(=S)c2c1C	KCNQ2 pot 19 | Kir21 confirm inactive | HEK293 Tl flux 412% | CHO-K1 Tl ctr inactive | KCNQ1 pot spec inactive | KCNQ2 pot confirm 101 | Kir2-1 sel inactive | KCNQ2 W236L MoA inactive
CCNC1=C(Cl)C(=O)c2ccccc2C1=O	none
O=C(CSc1ccccn1)N1CCN(c2cccc(Cl)c2)CC1	none (no result: KCNQ2 pot)
Cc1cc(=O)[nH]c(SCC(=O)N2CCN(C(c3ccccc3)c3ccccc3)CC2)n1	KCNQ2 pot 10 | Kir21 confirm inactive | HEK293 Tl flux inactive | CHO-K1 Tl ctr inactive | KCNQ1 pot spec 9.2 | KCNQ2 pot confirm 5.0 | Kir2-1 sel inactive | KCNQ2 W236L MoA inactive
O=C(CSC1=NCCS1)NC(NC(=O)CSC1=NCCS1)c1ccccc1	none
CCOC(=O)c1sc(NC(=O)CSc2nnc(-c3ccc(OC)cc3)n2CCOC)nc1C	none (no result: KCNQ2 pot)
CSC1=C(C#N)C(c2ccccc2Cl)C(C(=O)c2cccs2)C(O)(C(F)(F)F)N1 (configuration not stated)	none
O=C(CSc1nnnn1-c1cccc2c1CCCC2)N1CCCCC1	KCNQ2 pot 6.2 | Kir21 confirm 70% | HEK293 Tl flux inactive | CHO-K1 Tl ctr 69 | KCNQ1 pot spec inactive | KCNQ2 pot confirm inactive | Kir2-1 sel inactive
CCn1c(=S)[nH]c2sc3c(c2c1=O)CCCC3	KCNQ2 pot 16 | Kir21 confirm inactive | HEK293 Tl flux 393% | CHO-K1 Tl ctr 40 | KCNQ1 pot spec inactive | KCNQ2 pot confirm 60 | Kir2-1 sel inactive | KCNQ2 W236L MoA inactive
COc1cccc(CNc2ccc3[nH]c(=O)[nH]c3c2)c1OCc1ccccc1Cl	none
Cc1ccc(C(C)NC(=O)C2CCCC2)cc1C (configuration not stated)	KCNQ2 pot 17 | Kir21 confirm inactive | HEK293 Tl flux inactive | CHO-K1 Tl ctr inactive | KCNQ1 pot spec inactive | KCNQ2 pot confirm 55 | Kir2-1 sel inactive | KCNQ2 W236L MoA inactive
CCOC(=O)C1CCN(S(=O)(=O)Cc2ccc(Cl)cc2)CC1	none
COc1ccc(CNC(=O)CCCn2nc(C)n3c(cc4sccc43)c2=O)cc1	none
Cc1ccc(S(=O)(=O)CC(=O)Nc2nnc(C(C)C)s2)cc1	none
COCCn1cc(C(=O)NCc2ccco2)c2c3ccccc3n(C)c2c1=O	none
CC(C)(C)c1ccc(OCCC(=O)NNC(=O)c2ccccc2)cc1	none
COc1ccccc1N(CC(=O)NC1CCCC1)S(=O)(=O)c1ccc(C)cc1	none
Cc1ccccc1NC(=O)CSc1nc2ccccc2c(=O)n1C	none
CCC1=NN(C(=O)c2ccccc2O)C(O)(c2ccccc2)C1 (configuration not stated)	KCNQ2 pot 10.5 | Kir21 confirm inactive | HEK293 Tl flux 148.5% | CHO-K1 Tl ctr inactive | KCNQ1 pot spec inactive | KCNQ2 pot confirm 14.2 | Kir2-1 sel inactive | KCNQ2 W236L MoA inactive
Cc1ccc(CN2CCC(c3nc4ccc(Cl)cc4[nH]3)CC2)cc1	none (no result: KCNQ2 pot) | Kir21 confirm 26% | HEK293 Tl flux inactive
Cc1ccc(OCc2n[nH]c(=S)n2Cc2ccccc2)cc1	none
O=C(N/N=C/c1cccs1)c1[nH]ncc1Br	KCNQ2 pot 11 | Kir21 confirm inactive | HEK293 Tl flux inactive | CHO-K1 Tl ctr 115 | KCNQ1 pot spec inactive | KCNQ2 pot confirm 43 | Kir2-1 sel inactive | KCNQ2 W236L MoA inactive
O=C(Nc1ccc(N2CCOCC2)cc1)c1cnsn1	none
COC(=O)c1cc(NC(=O)c2cccc(C(F)(F)F)c2)c(=O)oc1C	none (no result: KCNQ2 pot)
Cc1cc(NC(=O)CSc2nnc3c(C)cc4c(C)ccc(C)c4n23)no1	none
O=C(O)C1Cc2ccccc2-c2ccccc2C1	none
CC1(C)Nc2ccc(O)cc2-c2c1ssc2=S	none (no result: KCNQ2 pot) | Kir21 confirm 40% | HEK293 Tl flux inactive
CC(=O)Nc1ccc2nc(-c3ccccn3)[nH]c2c1	none
C=CCn1c(SCc2cccc3ccccc23)nnc1-c1cccnc1	none (no result: KCNQ2 pot) | Kir21 confirm 45.0% | HEK293 Tl flux inactive
CCN1CCN(C(=O)c2cn(CCOC)c(=O)c3c2c2ccccc2n3C)CC1	none
Cc1ccc(-n2nnnc2SCC(=O)N2CCCCC2)cc1	none (no result: KCNQ2 pot)
CN(C)S(=O)(=O)c1cccc(C(=O)Nc2ccccc2Cl)c1	none
O=C(O)c1cc(-c2cccnc2)nn1-c1ccccn1	none
Cc1cc2ccc3ccccc3c2cc1CN(C)C	none (no result: KCNQ2 pot) | Kir21 confirm 13% | HEK293 Tl flux inactive
Cn1c(=S)[nH]c2scc(-c3cccs3)c2c1=O	KCNQ2 pot 19 | Kir21 confirm inactive | HEK293 Tl flux 465% | CHO-K1 Tl ctr 119 | KCNQ1 pot spec inactive | KCNQ2 pot confirm 88 | Kir2-1 sel inactive | KCNQ2 W236L MoA inactive
CCCOc1cc(N(CC)CC)ccc1/C=C(/C#N)c1nc2ccc(C)cc2[nH]1	none (no result: KCNQ2 pot)
CCc1cc(-c2n[nH]c(=S)n2C(C)c2ccccc2)cs1 (configuration not stated)	none | Kir21 confirm 50.5% | HEK293 Tl flux inactive
O=C(NC(=S)N1CCN(c2ccc(Cl)cc2[N+](=O)[O-])CC1)c1cccs1	KCNQ2 pot 5.54 | Kir21 confirm inactive | HEK293 Tl flux 151.0% | CHO-K1 Tl ctr 52.8 | KCNQ1 pot spec 23.6 | KCNQ2 pot confirm 8.6 | Kir2-1 sel inactive | KCNQ2 W236L MoA inactive
